Assay outcomes from PubChem.
An excerpt weighted towards active compounds, which were near 2.4% of everything screened.
Pol eta inh: inhibitors of human DNA polymerase eta. AID 588591. Q9Y253. recombinant Pol eta, fluorescent DNA replication assay. Potency, µM (titrated, usually from 114 µM), actives largely listed as inhibitors. 1.2% of 390,000 active
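Pol eta at 10 nM preincubated with compounds 15 min at room temperature; reaction started with fluorescent substrate (50 nM final) and read kinetically at 0 and 10 min.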
WRN inhibitor: blocks human WRN helicase | WRN helicase unwinding, fluorescent forked duplex, kinetic | Potency, µM (series often up to 114 µM), hits mostly inhibitors | 0.46% of 360,000 active; further: nearly all actives have a fitted effect of over 55% in size
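Enzyme (20 nM final) and test compound sit together 15 min at room temperature before substrate addition. Substrate is a single-forked duplex oligonucleotide (100 nM) labelled with fluorophore and quencher, with 2 mM ATP; helicase unwinding raises red fluorescence, read kinetically.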
FEN1 inhibitor: human FEN1 inhibition; 0.35% of 390,000 active; Recombinant FEN1 flap cleavage, fluorescence, 15 min; Potency, µM (highest dose often 114 µM), actives largely listed as inhibitors; further: nearly all actives have a fitted effect of over 65% in size
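Enzyme 10 nM, 15 min RT preincubation with compound; start with substrate 50 nM final; reads at 0 and 15 min; qHTS titration, four-parameter Hill fit.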
Pol iota inh: blocks human DNA polymerase iota activity | 1% of 390,000 active | Potency, µM (series often up to 115 µM), most hits filed as inhibitors | AID 588590 | Pol iota fluorescent replication assay, 10 min
Target sequence (Q9UNA4 whole entry, looked up): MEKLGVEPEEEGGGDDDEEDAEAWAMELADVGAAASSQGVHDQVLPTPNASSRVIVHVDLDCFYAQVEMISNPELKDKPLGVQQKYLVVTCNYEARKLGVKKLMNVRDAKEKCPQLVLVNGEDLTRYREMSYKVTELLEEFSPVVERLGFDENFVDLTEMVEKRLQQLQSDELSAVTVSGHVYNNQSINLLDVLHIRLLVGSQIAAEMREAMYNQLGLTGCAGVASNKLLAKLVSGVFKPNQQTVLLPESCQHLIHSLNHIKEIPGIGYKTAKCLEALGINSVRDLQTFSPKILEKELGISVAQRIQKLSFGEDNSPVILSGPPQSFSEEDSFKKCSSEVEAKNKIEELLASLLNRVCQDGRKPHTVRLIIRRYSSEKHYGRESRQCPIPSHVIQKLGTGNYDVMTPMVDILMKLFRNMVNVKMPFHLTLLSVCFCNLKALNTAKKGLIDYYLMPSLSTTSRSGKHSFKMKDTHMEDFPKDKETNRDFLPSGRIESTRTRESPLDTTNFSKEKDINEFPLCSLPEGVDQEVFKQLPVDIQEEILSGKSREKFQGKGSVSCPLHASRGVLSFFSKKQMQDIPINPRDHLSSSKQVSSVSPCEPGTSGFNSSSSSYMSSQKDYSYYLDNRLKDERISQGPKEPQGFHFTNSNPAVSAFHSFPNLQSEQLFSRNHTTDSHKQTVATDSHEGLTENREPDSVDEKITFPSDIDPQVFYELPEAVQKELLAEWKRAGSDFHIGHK
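Fluorescent replication assay read twice, at 0 min and 10 min after adding 50 nM (final) substrate. Enzyme (10 nM) and compounds were first incubated 15 min at room temperature; enzyme-free buffer wells were negative controls.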
Pol kappa inh: inhibitors of human DNA polymerase kappa. Q9UBT6. 0.53% of 400,000 active. purified Pol kappa, fluorescent DNA synthesis assay, 10 min. Potency, µM (titrated, usually from 107 µM), hits mostly inhibitors
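Readout: fluorescence, taken kinetically at 0 and 10 min. Conditions: 10 nM Pol kappa, 15 min RT compound preincubation, 50 nM substrate final. Controls: enzyme-free buffer wells.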
POLB inh: inhibitors of human DNA polymerase beta | AID 485314 | P06746 | Pol beta primer extension/strand displacement, fluorescence kinetic | 1.3% of 340,000 active | Potency, µM (highest dose often 114 µM), hits mostly inhibitors
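Preincubation: enzyme (10 nM) with compound, 15 min, RT. Reaction: substrate added to 50 nM final. Reads: 0 and 10 min. Analysis: normalized, Hill fit.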
A number is an active result; n = inactive; u = inconclusive; x = not tested or not shown; ! = a repeat was not active; [ ] = another dose, or the depositor's remark. The call rests on the fitted dose curve; in most records, active means well fitted curve in the direction sought with a large enough effect; inconclusive means small, poorly fitted or top-dose-only effect, or another doubt; inactive means no such curve, though single readings can be large; an effect the other way counts as inactive or inconclusive.

SMILES | Pol eta inh | WRN inhibitor | FEN1 inhibitor | Pol iota inh | Pol kappa inh | POLB inh
CCCCC/C=C\C\C=C/C=C/C=C/[C@@H](SC[C@H](NC(=O)CC[C@H](N)C(=O)O)C(=O)NCC(=O)O)[C@@H](O)CCCC(=O)O | x | x | x | x | n[19.4 µM] | x
COc1cc(=O)n2c(-c3ccccc3)csc2n1 | n | n | n | n | n | n
O=C(O)CCCCC1CCSS1 (configuration not stated) | n | n | n | n | 6.7µM! | 1.1µM
CC[C@@H]1/C=C(\C)C[C@H](C)C[C@H](OC)[C@H]2O[C@@](O)(C(=O)C(=O)N3CCCC[C@H]3C(=O)O[C@H](/C(C)=C/[C@@H]3CC[C@H](Cl)[C@H](OC)C3)[C@H](C)[C@@H](O)CC1=O)[C@H](C)C[C@@H]2OC | x | x | x | x | n[19.4 µM] | x
O=C(COC(=O)/C=C/c1ccc2ccccc2n1)NNC(=O)c1ccccc1 | 40µM | n | x | x | x | x
CC(C)c1ccc[n+](-c2nc([O-])sc2C=O)c1 | n | n | n | n | n | n
CCOc1cc(/C=C/c2cccc[n+]2C)ccc1OCC(=O)Nc1ccc(C)cc1 | n | n | n | u | u | 13µM
O=C1CSC(=S)N1/N=C/c1ccc(Cl)c([N+](=O)[O-])c1 | x | x | x | x | x | 22µM
COc1ccccc1CNC(=O)C(Cc1ccccc1)NS(=O)(=O)c1ccc2c(c1)CCN2C(C)=O (configuration not stated) | n | x | n | n | n | n
O=C(N/N=C\C=C\c1ccco1)c1cncc(Br)c1 | u | u | n | 20µM | 89µM | u
COc1ccc(Br)cc1/C=N/NC(=O)c1cccnc1 | n | n | n | n | n | n
COc1ccc(Cl)cc1NS(=O)(=O)c1c(C)nc2scc(C)n2c1=O | n | x | n | n | n | n
COc1cc(/C=C2/C(=N)N3N=C(C)SC3=NC2=O)ccc1OS(=O)(=O)c1ccc(C)cc1 | n | n | n | u | n | n
CN(C)c1ccc(CN(C(=O)/C=C/c2ccco2)C2CCS(=O)(=O)C2)cc1 (configuration not stated) | n | n | n | n | n | n
COc1ccc(CNC(=O)C[C@H]2C[C@H](C(=O)N3CCCCC3)[C@@]3(C)c4[nH]c5cc(-c6ccco6)ccc5c4CCN3C2=O)cc1OC | n | n | u | 40µM | u | x
Cc1cc(NC(=O)/C=C/c2ccco2)ccc1NC(=O)c1ccccc1 | n | n | n | n | n | n
Cc1cc(C)c(O)c(-c2cc(C(=O)Nc3cccnc3)[nH]n2)c1 | n | n | n | u | n | 56µM
COC1=C(Br)C(=O)c2ncccc2C1=O | 3.2µM | 10µM | u | 1.3µM | n | x
O=C(O)c1ccc(S(=O)(=O)N(CCc2ccccc2)Cc2ccc(Cl)cc2)cc1 | n | n | n | n | n | 50µM
O=C(/C=C/c1ccc([N+](=O)[O-])cc1)N1CCN(S(=O)(=O)c2ccccc2)CC1 | n | n | n | n | n | x
COc1cc(/C=C/C(=O)OCC(=O)Nc2ccc(Cl)cn2)ccc1O | 56µM | n[11.6 µM] | n | 35µM | u | x
O=C(O)C(S)[C@@H](S)C(=O)O (some centres not stated) | x | x | x | x | 22µM | x
CCCCCCCCCCC/C=C\C(C)(C)/C=C\CCCC(=O)O | 28µM | x | x | 28µM | 27µM! | 32µM
Cc1ccc(-c2cc(C(=O)Nc3nccs3)c3ccccc3n2)o1 | u | n | n | u | n | 25µM
O=c1c2ccccc2nc(/C=C/c2cccnc2)n1CCc1ccccc1 | u | u | n | 7.9µM | n | n
SMILES | Pol eta inh | WRN inhibitor | FEN1 inhibitor | Pol iota inh | Pol kappa inh | POLB inh
O=S(=O)(c1ccc2c(c1)OCCO2)N1CCN(c2nc(-c3ccccc3)nc3ccccc23)CC1 | x | x | n | n | n | x
S=c1[nH]nc(-c2ccccn2)n1/N=C/c1c(Cl)cccc1Cl | n | n | n | n | n | n
COC(=O)c1c(NC(=O)CCCOc2ccc(C(C)(C)C)cc2)sc2c1C(C(=O)OC)CC2 (configuration not stated) | n | x | u | 89µM | u | n
Cc1cc(Cl)ccc1OCC(=O)N(Cc1ccc(N(C)C)cc1)CC1CCCO1 (configuration not stated) | n | x | n | n | n | n
Cc1ccc(C(=O)N[C@H](C(=O)OCc2cc(=O)n3c(n2)sc2ccccc23)C(C)C)cc1 | u | n | n | u | u | 14µM
COC(=O)c1c(C)c2c(c(C)c1O)OC(=O)c1c(C)c(Cl)c(O)c(Cl)c1O2 | x | x | x | x | n | x
C=CCn1c(COc2ccc(F)cc2)nnc1SCC(=O)NC1CCCC1 | n | n | n | n | n | x
N#CC1=C(N)Oc2n[nH]c(-c3cccs3)c2C1c1ccoc1 (configuration not stated) | u | 45µM | u | u | n | n
N#C/C(=C\c1ccccc1O)C(=O)Nc1cccnc1 | u | n[11.6 µM] | n | 89.1µM | n | n
Cc1ccn2cc(CNC(=O)c3cccc(C(F)(F)F)c3)nc2c1 | n | x | n | n | n | n
COc1ccc(NC(=O)NCCn2nnc3cc(S(=O)(=O)N(C)C)ccc32)cc1 | n | x | n | n | n | n
COc1ccc(NC(=O)c2c(NCc3cccs3)sc3c2CCCCC3)cc1 | n | x | n | n | n | n
CCCCn1c(SC(C)C(=O)c2ccc(OC)cc2)nc2cc(S(N)(=O)=O)ccc21 (configuration not stated) | n | n | u | n | n | n
COC(=O)C1=C[C@@H](C(=O)OC)[C@@H]2C3=C(C(=O)[C@@]2(CC(C)C)NC(=O)c2ccccc2)[C@H](C)n2c(=O)n(-c4ccccc4)c(=O)n2[C@@H]3C1 | x | x | n | n | n | x
CCc1ccc(S(=O)(=O)NCc2cccn2Cc2cccc(C)c2)cc1 | n | x | n | n | n | u
COc1ccc(-c2csc(NC(=O)c3ccccc3NS(=O)(=O)c3ccc(C)cc3)n2)cc1 | 20µM | n | u | 32µM | u | u
CC1C/C(=C/c2ccco2)C(=O)/C(=C/c2ccco2)C1 (configuration not stated) | x | x | x | x | x | 3.5µM
Cc1cc(N=NC(=O)c2ccccc2)ccc1O | n | n | n | u | n | n
CC(C)(C)c1ccc(OCC(=O)NCc2ccco2)c(Br)c1 | 45µM | n | n | u | n | u
COc1ccc(Nc2nc(N3CCCC3)nc3ccccc23)c(OC)c1 | n | u | 50µM | u | n | 20µM
O=C(Nc1ccc(Cl)cc1)Nc1nnc(-c2ccncc2)s1 | u | n | n | n | n | n
CCCNC(=O)c1ccc(Cl)cc1Cl | n | n | n | n | n | 20µM
